# Out of some 360,000 compounds screened, about 160 (0.044%) were called active. This excerpt belongs to a sample that is enriched for actives. A number with no mark means an inactive call. Rule as the data show it: active = survival enhancement above about 18%; inactive = the rest.
# Test: enhancers of single-cell hiPSC survival, primary screen, ATPlite luminescence (AID 602274);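 also: cells exposed to compounds for 16 hours before the ATP read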
# Conditions: at 20 µM, hits give high values, 100% = ROCK inhibitor wells, 0% = DMSO
row,Structure (SMILES),survival enhancement
1,COc1ccccc1P(=O)(c1ccccc1)c1ccccc1NC(C)=O (stereo unspecified),-0.7%
2,COC(=O)c1ccc(NC(=S)Nc2cccc(C)n2)cc1,0.3%
3,COc1cccc(CNC(=O)CCN2C(=S)NC(C)(C)CC2C)c1 (stereo unspecified),-0.7%
4,C[n+]1ccccc1C1CCCC/C1=N\Nc1ccc([N+](=O)[O-])cc1[N+](=O)[O-] (stereo unspecified),-1.7%
5,O=C(NN=Cc1ccccc1O)C(=O)NN=Cc1ccccc1O,-1.8%
6,CCNC(=O)Nc1ccc(S(=O)(=O)Nc2cnc(C)nc2C)cc1,-0.1%
7,Cc1ccc(S(=O)(=O)N2CCOCC2)cc1NC(=O)COC(=O)c1cnccn1,-1.4%
8,c1ccc2cc3c(NCCN4CCOCC4)ccnc3cc2c1,-2.3%
9,O=C(Nc1ccccc1N1CCCC1)c1ccc(F)c(S(=O)(=O)N2CCOCC2)c1,-0.3%
10,CCc1c(C)sc(NC(=O)c2cccs2)c1C(N)=O,-1.4%
11,CNC(=O)c1nnc(Cc2ccc(Cl)cc2)o1,0.3%
12,CC(C)C(C)(C#N)NC(=O)CSc1nc2scc(-c3ccccc3)c2c(=O)[nH]1 (stereo unspecified),-0.3%
13,Cc1noc(C)c1NC(=O)Nc1ccc2c(c1)C(=O)N([C@H](C)CO)C[C@H](C)[C@@H](CN(C)C(=O)Nc1ccc(C(F)(F)F)cc1)O2,-1.8%
14,O=C(COC(=O)C1(c2ccc(F)cc2)CCCC1)N1CCNC1=O,0.5%
15,CC(=O)c1ccccc1NC(=O)COC(=O)C1COc2ccccc2O1 (stereo unspecified),-0.2%
16,Cc1cccc(C(=O)Nc2ccccc2C(=O)NCc2cccnc2)c1,7.7%
17,Cc1c(-c2nn(C)c(=O)c3ccccc23)oc2ccc(F)cc2c1=O,-1.5%
18,CC(=O)OCCN(CCCn1c(-c2ccncc2)nc2ccccc21)c1nc(-c2ccc(C)cc2)cs1,0.8%
19,CC(C)Oc1ccc(S(=O)(=O)N2CCOCC2)cc1NC(=O)C1CSC2(C)CCC(=O)N12 (stereo unspecified),-0.5%
20,C=Cc1ccc(C(=O)N2CCCC(CCC(=O)N3CCN(c4ccccn4)CC3)C2)cc1 (stereo unspecified),-0.4%
21,CCOc1cc(/C=C/C(=O)OCC(=O)NCCN2C(=O)CSC2=O)ccc1OCC(C)C,3%
22,Cc1nc(CNS(=O)(=O)c2ccc(Oc3ccccc3)cc2)cs1,-0.6%

row,Structure (SMILES),survival enhancement
1,C[C@H](CO)N1C[C@H](C)[C@@H](CN(C)C(=O)C2CCCCC2)OCc2cnnn2CCCC1=O,5.1%
2,CC(=NCc1ccc2c(c1)OCO2)C1=C(O)c2ccccc2C1=O,2.2%
3,CCn1c2c(c3ccc(OC)cc31)CCCC2=O,0.7%
4,CC(C)C[C@H](NC(=O)C1CCC(CNC(=O)[C@@H]2CCCN2C(=O)OC(C)(C)C)CC1)C(=O)O (stereo partly specified),0.8%
5,CCc1ccc([C@@H]2CC(=O)[C@@H]3CN(S(=O)(=O)c4ccc(C)cc4)[C@H](c4ccc(Cl)cc4)C[C@@H]3N2S(=O)(=O)c2ccc(C)cc2)cc1,0.5%
6,CCOc1ccc(OCC)c(NC(=O)C(NS(=O)(=O)c2ccc3c(c2)oc(=O)n3C)C(C)C)c1 (stereo unspecified),-3.4%
7,CN(C)C(=O)CCc1ccc2c3c([nH]c2c1)[C@]1(C)[C@@H](C(=O)N2CCCCC2)C[C@H](CC(=O)NCCC2=CCCCC2)C(=O)N1CC3,1%
8,C[C@@H]1ON(C)[C@H]2C[C@H]3c4cc(N5CCN(C)CC5)ccc4CCN3C(=O)[C@@H]12,-2.2%
9,Nc1ncnc2c1ncn2[C@@H]1O[C@H](C(=O)NCC(F)(F)F)[C@@H](O)[C@H]1O,1.8%
10,CC1CCN(C(=O)/C(=C\c2ccccc2F)NC(=O)c2ccccc2)CC1,-0.6%
11,O=C(CSc1nnc(CN2CCCC2)n1-c1ccc(F)cc1)c1ccc2c(c1)OCO2,0%
12,Cc1nccn1-c1ccc(NC(=O)[C@H]2O[C@@H](n3cnc4c(N)ncnc43)[C@H](O)[C@@H]2O)cc1,1.4%
13,CNC(=O)NC(=O)C(OC(=O)c1cccc(S(=O)(=O)N2CCCCC2)c1)c1ccccc1 (stereo unspecified),0.1%
14,CC(=O)Nc1ccc(S(=O)(=O)Oc2ccc(/C=N/N=C3/NC(=O)C(CC(=O)O)S3)cc2)cc1 (stereo unspecified),2%
15,O=C1CCC[C@@H]2CC(N3CCCCC3)C[C@@H]3CCN1[C@H]23 (stereo partly specified),-1.2%
16,COc1ccc(C(C#N)(CC(=O)O)c2cnccn2)cc1OC (stereo unspecified),27% (active)
17,CN1CCN(C(=O)c2ccc(-c3cc4nc(NCc5cccnc5)n(C)c(=O)c4s3)cc2)CC1,-0.7%
18,COC(=O)C1=NNC2(c3ccc(C)cc3)C(=O)N(c3cccc(C)c3C)C(=O)C12 (stereo unspecified),1.4%
19,CCNC(=O)N1CCCC(C(=O)c2ccc(-c3ccccc3)cc2)C1 (stereo unspecified),1.4%
20,Cc1noc(C)c1CSc1nc2cc(S(=O)(=O)N3CCOCC3)ccc2o1,8.5%
21,O=C(NCc1ccccc1CN1CCCC1)c1cccc(S(=O)(=O)Nc2ccc(F)cc2)c1,-0.3%
22,CCn1c(=S)sc2c(=O)n(CC(=O)Nc3cccc(Br)c3)c(C)nc21,-0.2%

row,Structure (SMILES),survival enhancement
1,CCC(Cc1ccccc1)NC(=O)C1CCCCC1 (stereo unspecified),-0.3%
2,O=C1CC2(CCCC2)C(=O)N1CN1CCN(S(=O)(=O)c2ccc(F)cc2F)CC1,-0.8%
3,COc1ccc(C(=O)CSc2nnc(NC(=O)C3CC(=O)N(c4cccc(OC)c4)C3)s2)cc1 (stereo unspecified),0.9%
4,O=C(Nc1cccnc1)c1ccc(Cl)cc1[N+](=O)[O-],-1.2%
5,CC1CCCC(NC(=O)COC(=O)c2ccccc2C(=O)N(C)C2CCCCC2)C1C (stereo unspecified),0.8%
6,CCN(CC)c1ccc(C(=O)c2cnc(/N=C/N(C)C)s2)cc1,-0.3%
7,COCCC(=O)N1CCC(Oc2ccc(C(=O)NCc3ccon3)cc2)CC1,-0.4%
8,CCOC(=O)c1ccn(-c2nc(-c3ccco3)cc(C(F)(F)F)n2)n1,-0.8%
9,CC1(C)COC(c2cccn2Cc2ccccc2Cl)=N1,4.1%
10,O=C(Nc1ccc(N2CCN(C(=O)c3ccccc3)CC2)c(Cl)c1)c1ncn[nH]1,0.4%
11,O=C(COC(=O)C12CC3CC(CC(O)(C3)C1)C2)NC12CC3CC(CC(C3)C1)C2,4.1%
12,CC[C@H]1OC(=O)[C@H](C)[C@@H](O[C@H]2C[C@@](C)(OC)[C@@H](O)[C@H](C)O2)[C@H](C)[C@@H](O[C@@H]2O[C@H](C)C[C@H](N(C)C)[C@H]2O)[C@](C)(O)C[C@@H](C)[C@@H]2N[C@@H](COCCOC)O[C@H]([C@H]2C)[C@]1(C)O,1.7%
13,Cc1ccc2cccc(S(=O)(=O)N3CCN(c4ccccc4F)CC3)c2n1,0%
14,O=C(CNCCC1=CCCCC1)Nc1ccccc1N1CCCCCC1,-0.7%
15,COc1cc(C(=O)NC(=S)NCc2ccco2)cc(OC)c1OC,-1.8%
16,CCOC(=O)C1=CCC2C(=O)N(Cc3ccccc3)C(=O)C12 (stereo unspecified),-0.2%
17,COc1ccc(CCNC(=O)CN2C(=O)COc3ccc(S(=O)(=O)N4CCCC4)cc32)cc1OC,0.4%
18,CCN(CC)S(=O)(=O)c1ccc(N2CCCC2)c(NS(=O)(=O)c2cccs2)c1,0.5%
19,O=C(NCc1ccccc1)C1=C[C@@H](c2ccccc2)C[C@@H](OCCCCO)O1,-2.5%
20,COc1cccc(CNC(=O)CN2C(=O)NC(Cc3ccccc3)(c3ccccc3)C2=O)c1 (stereo unspecified),-1.1%
21,O=C(N/N=C1\CCSC1)c1cc(Cl)ccc1O,1.9%
22,COC(=O)[C@@H]1C[C@H]2CC[C@H](O)C[C@H]2N1Cc1ccc(N2CCN(C)CC2)cc1,-2.9%

row,Structure (SMILES),survival enhancement
1,O=C(NCc1cccnc1)c1cc(C2CCCN(C(=O)C3CCCCC3)C2)on1 (stereo unspecified),0.4%
2,CCC1CCCCN1CCNS(=O)(=O)c1ccc2c(c1)CCN2C(C)=O (stereo unspecified),-1.5%
3,CCC(=NC1CC(C)(C)NC(C)(C)C1)C1=C(O)CC(C)(C)CC1=O,-1.8%
4,COc1cc(OC)cc(C(=O)Nc2ncc3c(n2)CC(C)(C)CC3=O)c1,1.7%
5,O=C(NCc1nnc(SCC(=O)N2CCCc3ccccc32)o1)c1ccccc1F,0.9%
6,OCCC1CN(Cc2ccc3nsnc3c2)CCN1C1CCCC1 (stereo unspecified),1.5%
7,COc1cc(OC)cc(-c2c(C#Cc3ccsc3)c3cc(-c4ccc(SC)cc4)ccc3n2C)c1,1.4%
8,CCc1nnc(NC(=O)C2CC(=O)N(c3ccc4c(c3)OCCO4)C2)s1 (stereo unspecified),-0.7%
9,CC1CCCCC12NC(=O)N(CC(=O)N1CCN(c3ccccc3)CC1)C2=O (stereo unspecified),-0.5%
10,CCN(CC)c1ccc(NC(=O)c2ccc(=O)[nH]c2)cc1S(=O)(=O)Nc1ccc(OC)cc1,1.7%
11,N=C1C(=O)OCC1c1ccccc1NC(=O)CN1CCCCC1 (stereo unspecified),-0.4%
12,C/C(=N\NS(=O)(=O)c1ccccc1)c1c(O)cc(C)oc1=O,-0.4%
13,O=C(CS(=O)(=O)c1cn(Cc2ccc(Cl)cc2)c2ccccc12)N1CCOCC1,0.6%
14,CC1CCCCC1NC(=O)Cn1c(=O)cnc2ccccc21 (stereo unspecified),-0.7%
15,CCc1nc2ccccc2n(CCOCCOCCn2c(=O)c(CC)nc3ccccc32)c1=O,2.6%
16,CC(C)CC(CC(C)C)=NNC(=O)c1ccc(CSc2nncn2C)cc1,2.3%
17,O=C(O)c1ccc(NS(=O)(=O)c2ccc3c(c2)C(=O)c2cc(S(=O)(=O)Nc4ccc(C(=O)O)cc4)ccc2-3)cc1,4.4%
18,CC(CCc1ccc(O)cc1)NCc1ccc(Cl)cc1Cl (stereo unspecified),0.5%
19,O=C(Nc1nc(-c2ccncc2)cs1)C1COc2ccccc2O1 (stereo unspecified),103% (active)
20,CN(C)N(C)C(=O)C(O)(c1ccccc1)c1ccccc1,-0.9%
